High-throughput results as filed in PubChem.
In the library only some 6.2% were active in any assay of this set; here they are far more common.
FMDV antiviral – foot and mouth disease virus antiviral activity | Potency, µM (top dose mostly 57.9 µM), inactives show at the top dose activity change, negative = inhibition, usual class: inhibitors | 410,000 compounds, 1.2% hits | FMDV antiviral cell-based qHTS; calls by dose curve; tested in HEK293T cells; also: read-out not given here; potency is read from the fitted curve at half-maximal effect; nearly all actives have a fitted effect of over 45% in size
Lassa entry inh – blocks Lassa virus binding to or entry into cells; 300,000 compounds, 1.2% hits; AID 540256; Lassa virus pseudotype entry inhibition, cell reporter; Potency, µM (titrated, usually from 37.9 µM), for the others: at the top dose activity change, negative = inhibition, hits mostly inhibitors; calls by dose curve; tested in HEK293 cells; also: potency is read from the fitted curve at half-maximal effect; nearly all actives have a fitted effect of over 50% in size
HCMV inh – human cytomegalovirus inhibition; activity change, negative = inhibition, % at 57.5 µM; 410,000 compounds, 4.5% hits; HFF cells, HCMV-luciferase reporter, 72 h; stronger effect = lower value; AID 1259415; in the data active = activity change below about -60%; inconclusive = no clear call, values can overlap the other calls; inactive = above about -39%
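Compounds were evaluated in HFFs infected with an HCMV luciferase reporter virus (MOI 1 PFU/cell). Luciferase in lysates collected 72 h post infection served as the replication measure.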
Marburg entry inh – inhibitors of Marburg virus binding or cell entry; 300,000 compounds, 1.8% hits; Marburg virus pseudotyped entry inhibition, cell reporter; AID 540276; Potency, µM (titrated, usually from 37.8 µM), for the others: top-dose activity change, negative = inhibition, most hits filed as inhibitors; calls by dose curve; tested in HEK293 cells; also: potency is read from the fitted curve at half-maximal effect
Numbers without * were called inactive; ? = inconclusive; . = no result given; ! = repeats disagree; [ ] = remark or other dose. % is scaled to controls: 0 for no effect and ±100 for the full control effect.

SMILES	FMDV antiviral	Lassa entry inh	HCMV inh	Marburg entry inh
CCOC(=O)N1CCN(S(=O)(=O)c2ccc(C(=O)NNc3nc4cc(C)cc(C)c4s3)cc2)CC1	?	?	.	21µM*
O=C1CCCC2=C1C1c3ccccc3C(=O)N1c1ccc(C(=O)c3ccccc3)cc1N2 (stereo not given)	-25%	?	-76*	?
CCN(CC)c1cc(C)c2cc(NC(=O)c3ccccc3OC)ccc2n1	-15%	?	-60*	?
O=C(c1cccnc1)C1CCCN(Cc2ccc3c(c2)CN(C(=O)c2cn4ccccc4n2)CCO3)C1 (stereo not given)	-12%	.	.	.
Cc1cccc(-n2c(-c3ccco3)nc3c(cnn3-c3ccccc3C)c2=O)c1	0%	-15%[46.1 µM]	-11	?
CC(C)(C)OC(=O)N1CCC(c2c(C(=O)NC3CCN(Cc4ccccc4)CC3)cnn2-c2ccc(F)cc2F)CC1	-1%	-9%[46.1 µM]	0	.
O=C(CN1CCC(c2nc3ccccc3s2)CC1)N1CCCCC1	-2%	.	-62*	.
COC1=CC(=O)C(O)=C/C1=C\C=C\c1ccccc1	40µM*	.	.	.
c1ccc(Nc2nc(-c3cccnc3)nc3ccccc23)cc1	-17%	.	.	.
CCCNC(=O)OC[C@H]1O[C@H](CCON=C(C)CCC(=O)OC[C@H]2O[C@H](C#Cc3ccccc3)C=C[C@H]2Oc2ccc(C)cc2)C=C[C@H]1Oc1ccc(OC)cc1	.	.	.	-29%[14.2 µM]
NS(=O)(=O)c1ccc(NCc2ccccc2OCc2ccc(F)cc2)cc1	?	-29%	?	?
Cn1c(=O)c(C(=O)CCl)c(N)n(Cc2ccccc2)c1=O	?	-8%	26	-16%
Cc1cc(C)[n+](CCCC[n+]2c(C)cc(C)cc2C)c(C)c1	8%	.	26	.
COc1cccc(Cc2nc3cccnc3n2C2CCN(C(=O)c3n[nH]c4c3CCCC4)CC2)c1	-15%	.	.	.
COc1ccc(Cn2c(=O)c3oc4ccccc4c3n(CC(=O)Nc3cc(C)cc(C)c3)c2=O)cc1	-9%	?	72	.
COc1ccccc1NS(=O)(=O)c1cc(C(=O)NC2CCN(Cc3ccccc3)CC2)ccc1C	0%	.	-62*	.
Cc1cc(-n2c(C)nc3ccccc3c2=O)ccc1NC(=O)C(F)(F)F	-23%	-11%[46.1 µM]	-11	.
CC1(c2ccccc2)CC(C)(C)N(C(=O)c2ccccc2Cl)c2ccccc21 (stereo not given)	28µM*	-1%[46.1 µM]	28	20%[46.1 µM]
CC(C)(C)NC(=O)C1c2ccccc2OCC(=O)N1CC(F)(F)F (stereo not given)	-3%	.	-4	.
COc1ccc2c(c1)c(=O)c(S(=O)(=O)c1ccccc1)cn2CC(=O)Nc1ccc(C)c(Cl)c1	23%	9%[46.1 µM]	19	-9%[46.1 µM]
Cc1cccc(C(=O)Nc2ccccc2SCC2CSc3nc4ccccc4c(=O)n32)c1 (stereo not given)	-24%	6.3µM*	-75*	0.89µM*
COC(=O)c1ccccc1NC(=O)CSc1cc(-c2ccccc2)nc(C)n1	-13%	-7%[46.1 µM]	17	20%[46.1 µM]
O=C(Nc1cc(Cl)cc(Cl)c1)c1ccc(F)c(S(=O)(=O)NCc2ccccc2Cl)c1	-5%	-18%[46.1 µM]	-99*	.
CCCNC(=O)C1(C)CCCN(C(=O)C2(c3ccc(Cl)cc3)CCCC2)C1 (stereo not given)	-7%	.	-6	.
COC(=O)CCCCCN1C(=O)NC(c2ccccc2)C(C(=O)OCc2ccccc2)=C1C (stereo not given)	28µM*	?	-32	-29%
SMILES	FMDV antiviral	Lassa entry inh	HCMV inh	Marburg entry inh
COc1cc(OC)cc(C(=O)NC(C(=O)N2CCc3ccccc3C2)C(C)C)c1 (stereo not given)	14%	?	-1	11µM*
CC(=O)N1CCc2cc(S(=O)(=O)N3CCc4ccccc4C3)ccc21	-21%	-4%	-21	-12%
CCN(Cc1ccncc1)C(=O)CC1C(=O)NCCN1Cc1ccc(F)c(F)c1 (stereo not given)	-16%	.	-78*	.
COc1ccc(CNc2ncc(-c3ccc(F)cc3)n2C)c2ccccc12	-20%	-26%[46.1 µM]	-84*	?
CS(=O)(=O)c1cccc(C(=O)Nc2ccc(-c3nc4ccccc4[nH]3)cc2)c1	-26%	-15%[46.1 µM]	-65*	?
CCCCSc1ccc2nc(-c3ccc(C#N)cc3)cn2c1	-2%	?	-4	-25%
COc1c(N2CCN[C@H](C)C2)c(F)cc2c(=O)c(C(=O)O)cn(C3CC3)c12	-16%	.	.	.
Cc1cccc2c1-c1sc(C(=O)Nc3cccnc3)cc1CO2	22%	.	?	.
CCOc1ccc(NCc2cccn2-c2nnc(N3CCC(C(=O)NCc4ccccc4Cl)CC3)s2)cc1	?	.	-30	1%[46.1 µM]
Cc1ccc(C)c(Nc2cc(C(=O)NC3CCCC3)c3ccccc3n2)c1	82%	11%[46.1 µM]	-20	-3%[46.1 µM]
COc1ccc(N2CCN(C(=O)c3cn(C)c4ccc(S(=O)(=O)N(C)C5CCCCC5)cc4c3=O)CC2)cc1	15%	18%[46.1 µM]	0	7%[46.1 µM]
O=C(NC1CCc2ccccc21)C1=CN2CCN(Cc3ccccc3)C(=O)N=C2O1 (stereo not given)	.	.	-13	.
CCN(CC)CCCNc1sc(S(=O)(=O)c2ccccc2)nc1S(=O)(=O)c1ccc(Cl)cc1	20%	-33%[46.1 µM]	-75*	?
COc1ccc(NC(=O)CN2CCN(Cc3ccc(F)cc3)S2(=O)=O)cc1Cl	-24%	-12%[46.1 µM]	-13	.
COc1ccc(C2=CN(Cc3ccccc3)C(c3ccccc3)CC2=O)cc1 (stereo not given)	41%	.	57	.
O=[N+]([O-])c1cccc(/C=N/Nc2cc(Cl)nc(-c3ccccc3)n2)c1	?	10µM*	-14	-3%[46.1 µM]
COCCN=c1scc(-c2cc(OC)c(OC)c(OC)c2)n1/N=C/c1c(C)[nH]c2ccccc12	?	?	44	11µM*
CCCCN(Cc1cccs1)S(=O)(=O)c1ccc(-c2ccc(=O)[nH]n2)s1	9%	0%[46.1 µM]	-68*	-3%[46.1 µM]
COc1cccc(OCc2cc(C(=O)N3CCC(c4ccncc4)CC3)no2)c1	-27%	?	-89*	?
COc1ccc(CCN(C)CCCC(C#N)(c2cc(OC)c(OC)c(OC)c2)C(C)C)cc1OC (stereo not given)	0%	?	-32	8.9µM*
CCN(C(=O)Cn1cnc2onc(-c3ccc(F)cc3)c2c1=O)c1ccc(OC)cc1	?	1%[46.1 µM]	-30	.
COc1ccccc1CCNC(=O)C(=O)NCC1OCCCN1S(=O)(=O)c1ccc(F)cc1C (stereo not given)	-25%	?	-75*	-20%
COc1ccccc1CN1CCCC2(CCNCC2)C1	-4%	.	.	.
Cc1ccc2c(c1)nnn2C1CCN(S(=O)(=O)c2ccc(C(=O)O)cc2)CC1	3%	-8%	-67*	16%[46.1 µM]
COC(=O)c1ccc(C(=O)OC)c(NC(=O)c2cc3nc(-c4ccc(C)cc4)cc(C(F)(F)F)n3n2)c1	-1%	-16%[46.1 µM]	7	?
O=[N+]([O-])c1ccc(N2CCN(C(=S)NCc3ccc(Cl)cc3)CC2)cc1	?	.	-90*	.
CCOc1cc(/C=N/NC(=O)c2ccccc2OCc2ccc(F)cc2)ccc1O	?	.	-82*	.
COc1ccccc1C(=O)Nc1nnc(SCC(=O)NC2CCCC2)s1	0%	?	.	11µM*
O=c1c2c3c(sc2ncn1/N=C/c1ccc([N+](=O)[O-])o1)CCCC3	28µM*	?	-6	1%
CCn1c(C)cc(C(=O)CN2C(=O)c3ccccc3S2(=O)=O)c1C	?	1.4µM*	?	?
